Where a name gives a salt, the structure may show the parent alone.
Each molecule was assayed on Haemophilus parainfluenzae (assay: growth AUC normalised to DMSO control (fraction of control); higher = less growth inhibition, active = hit call of the paper). Conditions: 20 µM;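 active = AUC significantly below DMSO controls by Student t-fit with adjusted P under 0.01; inactive = not significantly reduced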.
How it was run: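 Pathogens were passaged twice under anaerobic conditions, then inoculated into pre-reduced mGAM plates at a starting OD578 of 0.01, with compound at 20 μM and 1% DMSO, and sealed with breathable membranes. For Haemophilus parainfluenzae, the medium was supplemented with hemin and NAD. OD578 was read every hour for 24 h in three biological replicates. Growth-curve AUC was calculated by the trapezoidal rule up to the exponential-to-stationary transition and normalised to DMSO controls on the same plate.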

Row | SMILES | growth AUC normalised to DMSO control
1 | COc1ccc([C@@H]2Sc3ccccc3N(CCN(C)C)C(=O)[C@@H]2OC(C)=O)cc1 [Diltiazem hydrochloride] | 0.988 (inactive)
2 | C=CCOc1ccccc1OCC(O)CNC(C)C (stereo not drawn) [Oxprenolol hydrochloride] | 0.958 (inactive)
3 | CCOc1ccc(Cc2nccc3cc(OCC)c(OCC)cc23)cc1OCC [Ethaverine hydrochloride] | 1.02 (inactive)
4 | CC(C)Cc1ccc([C@H](C)C(=O)O)cc1 [(S,+) Ibuprofen] | 0.941 (inactive)
5 | CC(=O)N[C@@H](CC(C)C)C(=O)O [N-Acetyl-L-leucine] | 1.02 (inactive)
6 | CCOC(=O)C1=C[C@]2(CC)CCCN3CCc4c(n1c1ccccc41)[C@@H]32 [Vinpocetine] | 0.845 (inactive)
7 | CC(C[N+](C)(C)C)OC(N)=O (stereo not drawn) [Bethanechol chloride] | 1 (inactive)
8 | C/C=C(/C(=C/C)c1ccc(O)cc1)c1ccc(O)cc1 [Dienestrol] | 0.999 (inactive)
9 | c1ccc(CC2=NCCN2)cc1 [Tolazoline hydrochloride] | 1.03 (inactive)
10 | CCC(C)n1ncn(-c2ccc(N3CCN(c4ccc(OCC5COC(Cn6cncn6)(c6ccc(Cl)cc6Cl)O5)cc4)CC3)cc2)c1=O (stereo not drawn) [Itraconazole] | 1.09 (inactive)
11 | CCCCc1nc(Cl)c(CO)n1Cc1ccc(-c2ccccc2-c2nnn[nH]2)cc1 [Losartan] | 1.45 (inactive)
12 | COC1=C(OC)C(=O)C(CCCCCCCCCCO)=C(C)C1=O [Idebenone] | 1.04 (inactive)
13 | CNC(=C[N+](=O)[O-])NCCSCc1csc(CN(C)C)n1 [Nizatidine] | 0.993 (inactive)
